# An excerpt weighted towards active compounds, which were near 7.4% of everything screened.
# FLuc counter: firefly luciferase modulation, counter-screen for miR-21 project; 360,000 compounds, 6.9% hits; purified FLuc, Km substrates, luminescence inhibition; Potency, µM (series often up to 57.5 µM), for inactives: at the highest dose activity change, negative = inhibition, usual class: inhibitors; P08659;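 also: plate controls were vehicle for no effect and reference inhibitor for full effect; nearly all actives have a fitted effect of over 55% in size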
# Target sequence (P08659 whole entry, looked up): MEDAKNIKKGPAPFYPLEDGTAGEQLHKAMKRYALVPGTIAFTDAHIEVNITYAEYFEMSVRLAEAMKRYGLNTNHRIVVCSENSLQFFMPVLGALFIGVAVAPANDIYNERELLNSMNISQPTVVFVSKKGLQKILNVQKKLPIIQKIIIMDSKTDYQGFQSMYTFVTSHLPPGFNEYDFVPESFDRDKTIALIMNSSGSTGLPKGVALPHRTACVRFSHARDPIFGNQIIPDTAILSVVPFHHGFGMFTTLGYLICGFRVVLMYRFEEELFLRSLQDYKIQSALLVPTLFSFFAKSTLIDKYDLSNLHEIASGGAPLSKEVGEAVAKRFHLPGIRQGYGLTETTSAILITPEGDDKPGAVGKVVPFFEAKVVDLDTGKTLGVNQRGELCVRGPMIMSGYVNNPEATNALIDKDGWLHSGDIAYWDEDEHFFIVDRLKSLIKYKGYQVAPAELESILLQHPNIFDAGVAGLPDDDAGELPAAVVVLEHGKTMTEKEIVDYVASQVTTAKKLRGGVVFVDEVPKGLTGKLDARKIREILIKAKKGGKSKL
#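 Purified P. pyralis luciferase, 10 nM final, with Km-level 10 uM D-luciferin and 10 uM ATP in 50 mM Tris acetate pH 7.5, 10 mM Mg acetate, 0.01% Tween-20, 0.05% BSA; 6-point qHTS titration about 60 µM downward; luminescence read.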
# SMN2 splice up: enhancers of SMN2 splice variant expression | HEK293 SMN2-luciferase splicing reporter, luminescence, 30-36 h | 210,000 compounds, 2.8% hits | AID 1458 | Potency, µM (titrated, usually from 46.1 µM), inactives show top-dose activity change, positive = activation, usual class: activators; also: % of control where 0% means no effect; nearly all actives have a fitted effect of over 55% in size
#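 HEK293 cells carry an SMN2 […]–luciferase reporter in which exon 7 inclusion puts luciferase in frame. Cells were plated 10-12 h before compound addition, then incubated 30-36 h at 37C. ONE-Glo luminescence was read; sodium butyrate at 4.5 mM final served as control.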
# Rab9 prom act: activates the Rab9 promoter | Huh7 Rab9 promoter-luciferase reporter, luminescence, 24 h | 320,000 compounds, 2.8% hits | Potency, µM (series often up to 9.22 µM), without a hit: at the top dose activation, negative = inhibition, usual class: activators; also: % of control where 0% means no effect; nearly all actives have a fitted effect of over 60% in size
#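 Using Huh7 cells stably transfected with Rab9 promoter–luciferase, compounds were incubated 24 h at 37 °C, 5% CO2; luciferase luminescence was read 10 min after reagent addition.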
# NPC1 prom act: NPC1 promoter activation; 320,000 compounds, 2.4% hits; Potency, µM (doses to about 9.22 µM), inactives show at the top dose activation, most hits filed as activators; Huh7 NPC1 promoter luciferase reporter, 24 h; also: % of control where 0% means no effect; nearly all actives have a fitted effect of over 60% in size
#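 Cells: Huh7 expressing luciferase under the NPC1 promoter, 1500/well. Seeded 2 h, compound added, incubated 24 h at 37 °C. Luciferase reagent, 10 min ambient, then luminescence.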
# ELG1 genotoxic: induces genotoxicity in HEK293T cells with luciferase-tagged ELG1. Potency, µM (highest dose often 46 µM), for the others: top-dose activity change, positive = activation, usual class: activators. 330,000 compounds, 1.3% hits. HEK293T ELG1-luciferase reporter, luminescence, 16 h; also: % of control where 0% means no effect; nearly all actives have a fitted effect of over 60% in size
#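 Cells (2,000/well) expressing the ELG1-luciferase fusion are dosed by pin tool and kept 16 hr at 37 °C, 5% CO2. Signal comes from ONE-Glo luciferase reagent after 30 min at room temperature.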
# * marks the source's active call; other numbers are inactive results; ? = inconclusive; . = no result shown; [ ] = remark or other dose. Calls follow the shape of the dose curve; as a rule, active = well fitted curve in the direction sought with a large enough effect; inconclusive = small, poorly fitted or top-dose-only effect, or another doubt; inactive = no such curve, though single readings can be large; an effect the other way counts as inactive or inconclusive. Potency is read from the fitted curve at half-maximal effect.
SMILES,FLuc counter,SMN2 splice up,Rab9 prom act,NPC1 prom act,ELG1 genotoxic
Cc1ccc2nc(NC(=S)NC(=O)c3ccc(OC(C)C)cc3)sc2c1,?,-2.3%,0.4%,-17.7%,-0.8%
O=C(Nc1ccc(S(=O)(=O)N2CCOCC2)cc1)c1cccc(Br)c1,-2.0%,.,8.0%,-1.8%,0.9%
N#CC[N+]1(Cc2ccccn2)CCCC1,.,-7.6%[9.22 µM],.,.,.
O=C(CCc1nnc(CCCc2ccccc2)o1)N1CCCCCC1,21.3µM*,.,?,?,?
Cc1ccc2c(c1)N=C(c1ccccc1)CC(C(Cl)Cl)=N2,8.49µM*,.,3.16µM*,?,?
COc1ccc(-n2ncc3c(NCc4ccccn4)ncnc32)cc1,15.1µM*,?,?,?,?
Cn1cccc1C(=O)NC(=O)COC(=O)c1ccccc1O,0.3%,35.5µM*,-1.1%,10.6%,2.5%
Cc1oc(-c2cccc(Cl)c2)nc1CN1CCC(C(=O)NCCCN2CC(C)CC(C)C2)CC1 (stereo not drawn),-0.1%,.,0.8%,-12.7%,?
O=C(CN1CCCCCC1)Nc1ccccc1[N+](=O)[O-],2.4%,.,4.4%,2.3%,-2.1%
CN(C)S(=O)(=O)c1ccc2c(c1)N(CC(=O)N1CCN(c3ccc(F)cc3)CC1)CCS2,-4.0%,.,.,.,.
COc1cccc(C(=O)CN(C(=O)c2ccc(Cl)cc2Cl)N2C(=O)c3ccccc3C2=O)c1,-2.2%,5.3%,-0.7%,0.6%,1.5%
Nc1ccc(N=Nc2ccccc2)c(N)n1,16.9µM*,?,11.9%,26.4%,?
O=C(Cn1cncn1)N/N=C/c1cccc(Cl)c1,-2.3%,.,-1.4%,-1.5%,0.2%
COc1ccc(-c2noc(CSc3nnc(C)n3-c3ccc(C)cc3)n2)cc1,-13.0%,-10.7%,.,.,.
CC1(CC(=O)N/N=C/c2ccc(-c3ccc(C(=O)O)cc3)o2)OCCO1,?,-0.2%,-11.6%,-3.8%,3.8%
COc1ccc(/C=N/NC(=O)c2ccoc2C)cc1OC,?,12.6µM*,?,?,?
CCN(CC)C(=O)c1sc2nc(-c3ccc(OC)cc3)cn2c1C,7.57µM*,?,?,1.78µM*,?
C/C(=N/NC(=O)c1cc2ccccc2cc1O)C1C(=O)c2ccccc2C1=O,16.9µM*,?,?,21.7%,?
COc1ccc2nc(-c3ccccc3)cc(OC)c2c1,12µM*,?,20.4%,17.9%,?
COc1ccc(NC(=O)COC(=O)C2CC2)c(OC)c1,.,.,10.8%,-1.0%,2.4%
Nc1nc(Cl)nc2c1ncn2[C@@H]1O[C@H](COP(=O)(O)OP(=O)(O)OP(=O)(O)O)[C@@H](O)[C@H]1O,.,.,-4.1%[46.1 µM],1.5%[46.1 µM],.
COc1cc(OC)cc(C(=O)Nc2cccc(NC(=O)c3ccccc3)c2)c1,16.9µM*,.,0.1%,-4.1%,-6.6%
COc1ccc(/C=C2\SC(=S)N(CCCC(=O)Nc3ccc(O)cc3)C2=O)cc1,?,.,-17.2%,-9.9%,-0.8%
O=C(OCC(=O)N1CCN(C(=O)c2ccco2)CC1)c1cn(-c2ccccc2)nc1-c1ccccc1,16.9µM*,-10.7%,-3.5%,1.5%,-4.1%
CCCCC(C(=O)NC1CCCC1)N(C(=O)c1snc(C(N)=O)c1N)c1ccc(F)cc1 (stereo not drawn),1.7%,.,-0.6%,-4.2%,-4.1%
SMILES,FLuc counter,SMN2 splice up,Rab9 prom act,NPC1 prom act,ELG1 genotoxic
C/C(=N/NC(=O)c1ccoc1C)c1cccc(NC(=O)C(F)(F)F)c1,?,18.1%,27.9%,14.6%,?
O=C(Nc1cccnc1Cl)c1cc2ccccc2o1,5.36µM*,.,1.26µM*,1.58µM*,9.2µM*
CC1(C)Cc2nc3sc(C(N)=O)c(N)c3cc2CO1,?,.,?,22.0%,16.9%
Cc1cn2c(=O)cc(COC(=O)c3cccc(NC(=O)c4ccc(C(C)(C)C)cc4)c3)nc2s1,0.757µM*,.,.,.,.
O=C(/C=C/Nc1ccccc1)c1ccc(Oc2ncccn2)cc1,2.13µM*,?,2.24µM*,1.41µM*,?
S=C(Nc1ccccc1)N1N=CCC1c1ccccc1 (stereo not drawn),16.9µM*,-8.3%,29.9%,22.2%,?
CCOc1ccc(NC(=O)c2cccc3c2C(=O)N(CCOC)C3)cc1,6.75µM*,-7.5%,20.8%,7.3%,14.7%
COc1cccc(/C=N/Nc2ncnc(N)c2[N+](=O)[O-])c1OC,4.78µM*,3.16µM*,0.562µM*,1.78µM*,?
COc1ccc(-c2ccc(-c3noc(-c4cccs4)n3)c(OC)n2)cc1,-14.0%,12.3%,28.1%,16.3%,?
COCCNC(=O)CCCn1c(SCC(=O)Nc2cccc(C)c2)nc2c(sc3ccccc32)c1=O,2.5%,-8.2%,.,.,.
CCOC(=O)c1sc(=NC(=O)c2ccc(OC(C)C)cc2)n(C)c1C,-3.3%,-4.7%,1.1%,-17.9%,4.8%
COc1ccc(-n2nc(C(=O)NCC(=O)N3CCC(C)CC3)c3ccccc3c2=O)c(OC)c1,1.51µM*,.,?,?,?
COc1ccc(S(=O)(=O)N(CC(=O)N(C)Cc2ccccc2)c2ccc(Cl)cc2)cc1,-2.0%,4.4%,.,.,.
CCCN1CCC(=O)N(CCSc2ccccc2)CC1,?,.,3.55µM*,2.82µM*,?
CC(C)(C)NC(=O)c1cccc(NC(=O)CSc2ccc(Cl)cc2)c1,10.7µM*,-17.7%,-6.0%,0.9%,-4.5%
COc1cccc(CNC(=O)CN2C(=O)CSc3c2c(C)nn3-c2ccccc2)c1,3.2%,.,.,.,.
COCCNc1oc(/C=C/c2ccccc2)nc1C#N,10.7µM*,.,3.55µM*,?,18.3µM*
CCCc1cc(=O)n2[nH]c(-c3ccc(C)cc3)cc2n1,9.53µM*,12.6µM*,3.98µM*,3.98µM*,?
CCCC(=O)Nc1ccc(-c2csc(N/N=C\c3ccncc3)n2)cc1,3.01µM*,.,?,?,-13.0%
O=C1CC[C@@H](C(=O)O)N1,-0.2%,.,0.8%,1.3%,1.3%
COc1cccc(C2=NN(S(C)(=O)=O)C(c3cccs3)C2)c1 (stereo not drawn),?,.,2.82µM*,23.2%,15.3%
Nc1nonc1-n1nnc(C(=O)N/N=C/c2ccc3c(c2)OCO3)c1-c1ccccc1,?,.,0.1%,-2.0%,-7.5%
CC(C)NC(=O)c1cc(-c2ccc(Br)cc2)on1,2.69µM*,20µM*,1.58µM*,1.41µM*,?
Cc1oc(=O)c(NC(=O)c2ccccc2)cc1C(C)O (stereo not drawn),6.8%,.,10.9%,9.0%,8.5%
COc1ccc2c(c1)c1c(c(=O)n(Cc3ccccc3)c(=O)n1CC(=O)Nc1ccc(C)cc1C)n2C,-0.4%,.,.,.,.
Cc1nc2ccc(-c3nc4ccc(N)cc4[nH]3)cc2[nH]1,4.78µM*,.,?,?,-2.9%

# Assay outcomes: PubChem, National Center for Advancing Translational Sciences (NCATS)
